The list is not random: actives were taken first. Their share in the collection is about 21%.
AMA1 RON2 block: qHTS for Inhibitors of AMA1-RON; Towards Development of Antimalarial Drug Lead: Primary Screen; AlphaScreen AMA1-biotinylated RON2 peptide binding; Potency, µM (titrated, usually from 58.2 µM), hits mostly inhibitors; 360,000 tested, 0.2% active; AID 720542, 2013; also: nearly all actives have a fitted effect of over 45% in size
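AMA1 (3D7) with his tag at 25 nM final met compounds first, then biotinylated RON2 peptide at 25 nM; detection used donor plus acceptor beads, 10 µg/mL apiece, read by AlphaScreen after 30 min at room temperature.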
Shiga toxin inh: A qHTS for Small Molecule Inhibitors of Shiga Toxin | Vero cells, Shiga toxin protein synthesis inhibition reporter | inhibition, % at 38.7 µM | 290,000 tested, 9.2% active | AID 2315, 2010; in the data active = inhibition mostly above about 28%, no sharp cut-off; inactive = mostly below about 43%
Pf growth 96h: Primary qHTS for delayed death inhibitors of the malarial parasite plastid, 96 hour incubation; 320,000 tested, 6.9% active; Potency, µM (highest dose often 28.7 µM), actives largely listed as inhibitors; P. falciparum luciferase reporter growth, 96 h; AID 504834, 2011
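Erythrocytes infected with luciferase-expressing P. falciparum were dispensed at 2% hematocrit and 0.05% parasitemia (final), then incubated with compounds 96 hours at 37 C in 5% CO2. Luminescence after detection reagent addition reported growth.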
CHX counter: Cycloheximide Counterscreen for Small Molecule Inhibitors of Shiga Toxin; cell reporter, cycloheximide protein synthesis inhibition counterscreen; max response, %; 300,000 tested, 12% active; in the data active = max response mostly above about 13%, no sharp cut-off; inactive = mostly below about 14%; also: read at 38.3 µM for the half of the compounds with a filed dose
Pf growth 48h: Primary qHTS for delayed death inhibitors of the malarial parasite plastid, 48 hour incubation; P. falciparum luciferase growth in erythrocytes, 48 h; Potency, µM (titrated, usually from 28.7 µM), actives largely listed as inhibitors; 310,000 tested, 5.9% active
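Here the parasites carry a stable luciferase gene and grow inside erythrocytes in Albumax-based RPMI medium with compound for one erythrocytic cycle. Activity is scored as loss of luminescent signal.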
HCV inh: qHTS Assay for Inhibitors of Hepatitis C Virus (HCV). 340,000 tested, 3.4% active. Potency, µM (series often up to 41.8 µM), actives largely listed as inhibitors. Huh7.5.1 HCVcc-Cre infection, luciferase reporter, 44 h
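Luciferase read-out (15 sec integration) after a 15 min room-temperature substrate step quantifies HCVcc-Cre infection. Cells, 1,000 per well, had compound added 4 h post-plating, then virus at ~0.5 moi, and were cultured 44 h.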
Of the large screens only hits and unclear results are named; the others gave an inactive call; ! = not active in a repeat. Unless noted, calls follow the shape of the dose curve; as a rule, active = well fitted curve in the direction sought with a large enough effect; inconclusive = small, poorly fitted or top-dose-only effect, or another doubt; inactive = no such curve, though single readings can be large; an effect the other way counts as inactive or inconclusive.

O=C1c2ccccc2NC(c2ccccc2O)N1O (stereo not given)	Pf growth 96h inconclusive (no result: Pf growth 48h)
CCOc1cc(/C=C/C(=O)O)ccc1OCc1ccccc1	none
Nc1ccc2c(c1)C(=O)N(CC1CCCO1)C2=O (stereo not given)	none (no result: Pf growth 96h)
O=C(c1ccc(Cn2cc(Cl)c([N+](=O)[O-])n2)cc1)N1CCN(Cc2ccccc2)CC1	HCV inh 11.2µM
CC(=O)c1cc2cccc(OC3(C)CCN(Cc4ccc(-c5ccccn5)cc4)C3)c2o1 (stereo not given)	none (no result: Shiga toxin inh, Pf growth 96h, CHX counter, Pf growth 48h, HCV inh)
COC(=O)CSc1ccc(-c2nc3ccc(C)cc3[nH]2)cn1	CHX counter 20 (no result: Pf growth 48h)
CN1CCN(C(=O)c2cc3cc(F)ccc3[nH]2)CC1	Pf growth 48h 15µM
COc1ccc(CC(=O)N(Cc2ccccc2)c2ccc(C)cc2)cc1S(=O)(=O)N1CCOCC1	Pf growth 96h 13.1µM, Pf growth 48h inconclusive (no result: Shiga toxin inh, CHX counter)
Cc1ccc(N/N=C(\C#N)C(=N)N2CCCCCC2)cc1	Shiga toxin inh 94, Pf growth 96h inconclusive, CHX counter 37
O=C(Nc1ccnn1C1CCNCC1)c1ccc2c(c1)OCO2	none (no result: Shiga toxin inh, Pf growth 96h, CHX counter, Pf growth 48h)
COc1ccccc1CNC(=O)c1cccnc1	Pf growth 96h 12µM
N#Cc1nc(-c2ccc(F)cc2)oc1NCc1cccc2c1OCO2	CHX counter 34
Cc1cccc2c1NC1(CCCC1)CC2C (stereo not given)	Pf growth 96h inconclusive
O=C(O)CSc1ccc(NC(=O)Nc2ccccc2F)cc1	none
c1coc(-c2nc(-c3ccncc3)no2)c1	Shiga toxin inh 71.2, Pf growth 96h inconclusive, CHX counter 48.8
C[C@@H]1CN(C(=O)c2nc3ccc(Cl)cn3c2CN(C)CCc2cnn(C)c2)C[C@H](C)O1	none
COc1ccc(Cl)cc1N1C(=NC(=O)C2CCCO2)SC2CS(=O)(=O)CC21 (stereo not given)	none
C#CCOCCOCCOCCNc1nc(N2CCN(C(=O)[C@H](CCCCN)n3cc(CN)nn3)CC2)nc(N2CCN(C(=O)[C@H](CCCN=C(N)N)n3cc(C(N)[C@H](C)CC)nn3)CC2)n1 (stereo not given in full)	HCV inh inconclusive (no result: Shiga toxin inh, Pf growth 96h, CHX counter, Pf growth 48h)
Cc1occc1C(=O)NCCc1cccc(Cl)c1	Shiga toxin inh 130.2, CHX counter 69.4 (no result: Pf growth 48h)
O=C(NCc1ccc(F)cc1)c1c2c(nc3ccccc13)CCN(Cc1ccccc1)C2	Pf growth 48h inconclusive
CC(=O)c1ccc(-c2ccc(C(=O)N(C)Cc3nc4ccccc4c(=O)[nH]3)o2)cc1	Pf growth 96h inconclusive, Pf growth 48h inconclusive, HCV inh 7.1µM (no result: Shiga toxin inh, CHX counter)
Cc1ccc(NC(=O)c2nc[nH]c2C(=O)NCCCNC(=O)c2[nH]cnc2C(=O)Nc2ccc(C)cc2)cc1	none (no result: Shiga toxin inh, Pf growth 96h, CHX counter, Pf growth 48h)
CC(=O)Nc1cc(-c2cccc(C(=O)NCCN(C)C)c2)cn2c(-c3cccc(C(F)(F)F)c3)cnc12	none (no result: Shiga toxin inh, Pf growth 96h, CHX counter, Pf growth 48h, HCV inh)
O=C1NCCN/C1=C\C(=O)c1ccc(Br)cc1	Shiga toxin inh 64, CHX counter 45
O=C(c1cc2cc(Cl)ccc2[nH]1)N1CCN(Cc2ccc3c(c2)OCO3)CC1	Pf growth 96h inconclusive, CHX counter 13, Pf growth 48h inconclusive
Cc1nc2ccc(S(=O)(=O)Nc3ccc(-c4nc5cccnc5s4)cc3)cc2s1	Shiga toxin inh 49, CHX counter 37
c1ccc2c(NCC3CCCO3)nc(N3CCCCC3)nc2c1 (stereo not given)	Pf growth 48h inconclusive, HCV inh inconclusive
O=C(CN1C(=O)NC(c2ccccc2)(c2ccccc2)C1=O)c1c[nH]c2ccccc12	Pf growth 48h 11.7µM (no result: AMA1 RON2 block, HCV inh)
CSc1ncc(Cl)c(C(=O)Nc2ccc(S(=O)(=O)Nc3nccc(C)n3)cc2)n1	Shiga toxin inh 70, CHX counter 31 (no result: HCV inh)
CCCCCCSc1ccc([C@H]2N[C@@](C)(C(=O)OC)[C@H]3C(=O)N(CC)C(=O)[C@@H]23)cc1	Pf growth 96h inconclusive, Pf growth 48h inconclusive, HCV inh inconclusive (no result: Shiga toxin inh, CHX counter)
CCN1CCN(Cc2ccc(C(=O)Nc3ccc(C)c(NCc4cnc(NC(=O)OC)cn4)c3)cc2C(F)(F)F)CC1	Pf growth 96h 0.37µM, Pf growth 48h inconclusive, HCV inh inconclusive
CC(CCc1ccccc1)NC(=O)C1CCN(S(=O)(=O)c2ccc(F)cc2)CC1 (stereo not given)	Pf growth 96h inconclusive, HCV inh inconclusive
CCOC(=O)c1cnc2c(N=Nc3cccc(Cl)c3)c(N)nn2c1N	Pf growth 96h 0.66µM (no result: AMA1 RON2 block, HCV inh)
Cc1cccc(C)c1OCCn1nnc2ccccc21	Pf growth 96h inconclusive
O=[N+]([O-])c1ccccc1C(=Nc1ccccc1)c1c(O)cc(O)cc1O	none (no result: Shiga toxin inh, Pf growth 96h, CHX counter, Pf growth 48h, HCV inh)
Cc1ccc(C(=O)N/N=C/c2ccc3c(c2)OCO3)o1	Shiga toxin inh 60, CHX counter 63
CCOc1cc(-c2nc3ccccc3s2)ccc1O	Shiga toxin inh 65, CHX counter 56, HCV inh inconclusive
COc1cc2oc(-c3ccc(O)cc3)cc(=O)c2c(OC)c1O	Pf growth 96h inconclusive, Pf growth 48h inconclusive
Cc1cc(-c2nc3cccnc3s2)ccc1NS(=O)(=O)c1cccs1	Shiga toxin inh 138, CHX counter 48
CCOc1ccc(C)cc1S(=O)(=O)n1nc(C)cc1C	none
C/C(=N\N1CCN(c2ccccc2)CC1)c1ccccc1O	Pf growth 96h inconclusive, CHX counter 23
O=C(Nc1ccc2c(c1)OCO2)NC1CCN(Cc2ccccc2)CC1	Shiga toxin inh 41, CHX counter 36, Pf growth 48h inconclusive (no result: Pf growth 96h)
COC(=O)[C@H](C(C)C)N(Cc1ccccc1)S(=O)(=O)CCNC1CCCC1	HCV inh inconclusive (no result: Shiga toxin inh, Pf growth 96h, CHX counter, Pf growth 48h)
O/N=C/c1ccccc1OCc1ccccc1F	Shiga toxin inh 38, CHX counter 26
CCCCC(C(=O)NC1CCCC1)N(Cc1ccco1)C(=O)Cn1nnc(-c2ccc(F)cc2)n1 (stereo not given)	Pf growth 96h 12µM (no result: Pf growth 48h)
C(=C\c1ccccc1)/CSc1nnc(-c2ccccn2)n1Cc1ccco1	Pf growth 48h inconclusive, HCV inh 10µM (no result: Pf growth 96h)
CN(Cc1ccc(-n2cccn2)cc1)Cc1cn(C)nc1-c1ccccc1F	Pf growth 96h inconclusive
O=C(CSc1nnc(Cc2cc(=O)[nH]c(=O)[nH]2)n1-c1ccc(F)cc1)NC1CCCC1	Pf growth 96h 5.86µM (no result: Pf growth 48h)
COc1ccc(N(C)S(=O)(=O)c2cccc(C(=O)NC3CCC(C)CC3)c2)cc1 (stereo not given)	Pf growth 96h inconclusive, CHX counter 16, HCV inh inconclusive
